Reference: PubChem BioAssay AID463173 (ICCB-Longwood Screening Facility, Harvard Medical School, 2010)
Hit rate of the full screen: of about 52,000 compounds, about 4,300 (8.3%) were called active. No stated cut-off is given here; in the data, active means survival mostly below about 52% (no sharp cut-off); inactive means mostly above about 56%. Shown is part of a subset that was picked to be rich in actives.

tested on: DeltatarO mutant; experiment: growth inhibition of S. aureus wild type versus tarO mutant, primary screen, teichoic acid synthesis inhibitors, RN4220, OD600 (AID 463173); settings: OD600, 18 h, hits give low values, screened at 18.75 µg/mL (by protocol)

SMILES | survival
CCn1c(=O)c2cc(C(=O)N(C)c3cc(Cl)c(OC)cc3OC)sc2c2ccccc21 | 80% (inactive)
CCOc1ccc2nc(N3CCCC(C(=O)Nc4ccc(OC)cc4)C3)sc2c1 (configuration not stated) | 60% (inactive)
COc1ccc(N2CCN(CCN3CCCCC3)CC2)cc1 | 83% (inactive)
CCOC(=O)c1c(NC(=O)c2cc(-c3ccc(OC)cc3)on2)sc(C)c1C | 45% (active)
Cc1cccc(-c2c3c(nc4ncnn24)-c2ccccc2C3=O)c1 | 74% (inactive)
Cc1cc(C)cc(NC(=O)CCCn2c(=O)c3cccn3c3ccccc32)c1 | 59% (inactive)
Cc1ccc(C)c(-n2c(CCC(=O)O)ccc2-c2ccc(Cl)cc2)c1 | 75% (inactive)
O=C(NCCCc1nc2ccccc2n1Cc1ccccc1Cl)c1ccco1 | 66% (inactive)
CCOc1ccccc1NC(=O)C(C)N(c1ccccc1)S(C)(=O)=O (configuration not stated) | 91% (inactive)
CN(C)c1ccc(CNS(=O)(=O)c2csc(C(N)=O)c2)cc1 | 60% (inactive)
CCOC(=O)CN1C(=O)N(c2ccc(C)c(C)c2)S(=O)(=O)c2ccccc21 | 80% (inactive)
CCC(NC(C)=O)c1ccccc1 (configuration not stated) | 71% (inactive)
COC(=O)c1ccccc1NC(=O)c1ccc2nc(CCc3ccccc3)oc2c1 | 131% (inactive)
Cc1ccc(-c2cc3c(n2-c2ccc(F)cc2)CC(C)(C)CC3=O)cc1 | 98% (inactive)
COc1ccccc1-c1noc(-c2ccc(N(C)Cc3ccccc3)c([N+](=O)[O-])c2)n1 | 36% (active)
Cc1ccc(-c2nnc(Nc3cccc(O)c3)c3ccccc23)cc1S(=O)(=O)N1CCOCC1 | 78% (inactive)
COc1ccc(NC(=O)Nc2nnc(N3CCCCCC3)s2)cc1 | 72% (inactive)
Cc1ccc(S(=O)(=O)CCc2nnc(NC(=O)CCCC(=O)Nc3cc(C)on3)s2)cc1 | 104% (inactive)
O=C(Nc1nc2n(n1)C(c1ccc(F)cc1)C=C(c1ccc(Cl)cc1)N2)c1ccc([N+](=O)[O-])cc1 (configuration not stated) | 64% (inactive)
CC1CCc2[nH]nc(C(=O)O)c2C1 (configuration not stated) | 93% (inactive)
CCn1c(CN2CCCCC2)nc2cc(NC(=O)COc3cc(C)ccc3C(C)C)ccc21 | 73% (inactive)
Cc1nc2ccccn2c(=O)c1NC(=O)c1cccc(F)c1 | 71% (inactive)
COc1ccc(CNC(=O)C(C)n2nc(C)c3sc4ccccc4c3c2=O)cc1OC (configuration not stated) | 67% (inactive)

SMILES | survival
O=C1c2ccc(-c3ccc4c(c3)C(=O)N(CCO)C4=O)cc2C(=O)N1CCO | 87% (inactive)
CCc1ccc(NC(=O)NCCc2c(C)nn(C)c2C)cc1 | 72% (inactive)
Cc1ccc(-c2nc3ncccc3o2)cc1NC(=O)c1ccc(-c2cccc(Cl)c2C)o1 | 56% (inactive)
Cc1c(Cl)cccc1-c1ccc(/C=C(\C#N)c2nc3ccccc3[nH]2)o1 | 13% (active)
Cn1cc(S(=O)(=O)c2ccc(Cl)cc2)c(=O)c2cc(F)c(N3CCCC3)cc21 | 73% (inactive)
COc1cc(CN(C(=O)c2ccc(C)cc2)C2CCS(=O)(=O)C2)cc(OC)c1OC (configuration not stated) | 59% (inactive)
CCC(O)c1nc2ccccc2n1Cc1cc(C)ccc1C (configuration not stated) | 86% (inactive)
COc1cc(OC)c(NS(=O)(=O)c2cc3c(cc2C)NC(=O)CO3)cc1Cl | 88% (inactive)
Cc1cc(Nc2cccc(O)c2)c2cccc(Br)c2n1 | 61% (active)
Cc1cc2oc(=O)c(CC(=O)O)c(C)c2c2occ(-c3ccccc3)c12 | 53% (inactive)
COc1cccc(C(=O)Nc2ccc3oc(-c4cccc5c(Br)cccc45)nc3c2)c1 | 59% (inactive)
CCn1c2ccccc2c2cc(C3C(C#N)=C(N)Oc4n[nH]c(C(C)C)c43)ccc21 (configuration not stated) | 3% (active)
Cc1ccsc1CN(Cc1ccco1)c1cnc(S(C)(=O)=O)nc1C(=O)Nc1ccc(Cl)cc1 | 40% (active)
CCSc1ncc(Cl)c(C(=O)Nc2sc(C(C)=O)c(C)c2C(=O)OC)n1 | 72% (inactive)
COc1ccc(Cl)cc1NC(=O)CCn1c(=O)c2cccn2c2ccccc21 | 42% (active)
CC(C)(C)c1ccc(-c2nc(NC(=O)CSc3ncnc4sc5c(c34)CCCC5)ns2)cc1 | 57% (active)
COC(=O)c1ccc(C2c3c(-c4ccc(Br)cc4)n[nH]c3C(=O)N2c2ccc(Cl)cc2)cc1 (configuration not stated) | 93% (inactive)
CCC(C)NC(=O)Cn1ccc2cc(S(=O)(=O)N3CCCCCC3)ccc21 (configuration not stated) | 118% (inactive)
Cc1cc(N2CCN(C)CC2)nc2ccc(NC(=O)Nc3ccccc3)cc12 | 65% (inactive)
CC(=O)Nc1cc(C(=O)NCc2ccc(F)cc2)ccc1Sc1ccc(C)cc1 | 94% (inactive)
CCc1ccc(CN(Cc2ccco2)C(=O)c2ccc(C)cc2)cc1 | 41% (active)
COc1ccc(Nc2nc(-c3ccc(C)cc3)nc3ccccc23)c(OC)c1 | 75% (inactive)
Cc1ccc(CNC(=O)c2sc3nc(C)cc(C)c3c2-n2cccc2)cc1 | 90% (inactive)

SMILES | survival
CCCNc1ccc(-c2nc(-c3ccco3)no2)cc1[N+](=O)[O-] | 57% (active)
CCCCNc1oc(-c2ccc(COc3ccccc3C)o2)nc1C#N | 112% (inactive)
CC(C)CCNC(=O)c1ccc2c(c1)N(C)C(=O)c1ccccc1S2 | -5% (active)
Cc1cccc(CNC(=O)c2ccc3c(c2)N(C)C(=O)C2CCCCN32)c1 (configuration not stated) | 0% (active)
Cc1cccc(NC(=O)c2cc3c([nH]c2=O)CC(c2ccccc2)CC3=O)c1 (configuration not stated) | 20% (active)
CCOC(=O)C1CCCN(c2c3c(nc4cc(-c5ccc(F)cc5)nn24)CCCC3)C1 (configuration not stated) | 76% (inactive)
COc1ccc(N2CCN(C(=O)CNC3CC3)CC2)cc1 | 74% (inactive)
Cc1ccc2occ(CC(=O)N(Cc3ccc(C(C)C)cc3)C3CCS(=O)(=O)C3)c2c1 (configuration not stated) | 66% (inactive)
CCc1ccccc1NC(=O)Nc1nnc(N(C)Cc2ccccc2)s1 | 60% (inactive)
COc1cccc(CNC(=O)CSC2=Nc3ccccc3C3=NC(C(C)C)C(=O)N23)c1 (configuration not stated) | 69% (inactive)
Cc1ccc(Cl)cc1-n1ncc2c(NC3CCCCC3)ncnc21 | 54% (inactive)
COc1cccc(/C=C/c2nc(C#N)c(NCCc3ccc(OC)c(OC)c3)o2)c1 | 41% (active)
CCOc1cc(C(=O)Nc2ccc3oc(-c4ccc(F)cc4Cl)nc3c2)cc(OCC)c1OCC | 64% (inactive)
Cc1ccc(C2C=C(c3ccc(Cl)cc3)Nc3nc(NS(=O)(=O)c4ccccc4)nn32)cc1 (configuration not stated) | 62% (inactive)
COc1ccc(S(=O)(=O)N(C)CC(=O)NCc2ccc3c(c2)OCO3)cc1 | 89% (inactive)
O=C(CSc1cn(CC(=O)N2CCCC2)c2ccccc12)Nc1cc(C(F)(F)F)ccc1Cl | 52% (inactive)
N#C/C(=C/c1ccccc1Cl)c1nc(-c2cc3ccccc3oc2=O)cs1 | 81% (inactive)
Cc1ccccc1Cn1c2ccccc2c2cnn(CC(=O)N3CCC(C)CC3)c(=O)c21 | 41% (inactive)
Cc1cccc(N(C)S(=O)(=O)c2nnc(NC(=O)c3cccs3)s2)c1 | 26% (active)
Cc1ccc2c(Sc3ccc(Cl)cc3)c(C(=O)N3CCCCC3)[nH]c2c1 | 85% (inactive)
O=C(Cn1cc(C(=O)c2ccco2)c2ccccc21)Nc1ccccc1Cl | 80% (inactive)
CCOc1ccccc1NC(=O)c1cccc2c1C(=O)N(C1CCCCC1)C2 | 92% (inactive)
Cc1c(C(=O)NCCN(C)C)sc2nc3n(c(=O)c12)CCC3 | 87% (inactive)

SMILES | survival
Cc1nc(-c2cccc(NC(=O)Nc3ccccc3C(F)(F)F)c2)no1 | 130% (inactive)
COc1cccc(N2C(=O)CSC23C(=O)N(Cc2ccccc2F)c2ccccc23)c1 (configuration not stated) | 67% (inactive)
Cc1nn(-c2ccc(N3CCCCC3)nn2)c(C)c1CCC(=O)NCc1ccccc1 | 67% (inactive)
CCOC(=O)c1c(NC(=O)c2cc3nc(-c4ccc(OC)cc4)cc(C(F)(F)F)n3n2)sc2c1CCC(C)C2 (configuration not stated) | 95% (inactive)
CCCCC(CC)CNC(=O)c1ccc2c(=O)n(Cc3ccc(OC)cc3)c(=O)[nH]c2c1 (configuration not stated) | 84% (inactive)
Cc1cc(NC(=O)CCNS(=O)(=O)c2cccc3nsnc23)ccc1Br | 102% (inactive)
COc1ccccc1-c1cc(C(F)(F)F)nc(S(=O)(=O)CCCC(=O)Nc2cc(OC)c(OC)c(OC)c2)n1 | 134% (inactive)
O=c1c2oc3ccccc3c2n(Cc2cccc(F)c2)c(=O)n1Cc1ccco1 | 75% (inactive)
Cc1ccc(NC(=O)c2c(C(=O)Nc3ccccc3)sc3nc(C)cc(=O)n23)cc1 | 59% (inactive)
COc1ccc2c(c1)CC(NC(=O)Nc1ccc(Br)c(C)c1)CO2 (configuration not stated) | 75% (inactive)
CCN1CCOC(=O)C1CC(=O)Nc1cc(C)cc(C)c1 (configuration not stated) | 142% (inactive)
CCc1cccc(NC(=O)Cn2c(=O)n(CC3CCC(C(=O)NC)CC3)c(=O)c3sccc32)c1 (configuration not stated) | 83% (inactive)
COc1ccc(OC)c(C2c3c(oc4ccc(C)cc4c3=O)C(=O)N2CCCN(C)C)c1 (configuration not stated) | 73% (inactive)
C/C=C(\C)C(=O)OC1c2c(ccc3ccc(=O)oc23)OC(C)(C)C1OC(C)=O (configuration not stated) | 60% (inactive)
CC1=C(c2ccc(C(C)C)cc2)S(=O)(=O)NC1=NCc1ccccc1C | 77% (inactive)
Cc1ccc(-c2nnn3c2nc(N2CCC(C)CC2)c2ccccc23)cc1 | -6% (active)
CCCOc1cccc(C(=O)Nc2ccc(-c3nc4ccccc4o3)cc2)c1 | 77% (inactive)
c1ccc(-c2noc(-c3cccnc3NCc3ccco3)n2)cc1 | 60% (active)
COc1ccc(-c2nc(CSCC(=O)N3CCN(c4cc(Cl)ccc4C)CC3)c(C)o2)cc1 | -4% (active)
CC(C)(C)C(=O)CSc1nnc(-c2ccccc2)o1 | 85% (inactive)
Cc1oc(-c2cccc(Cl)c2)nc1CSc1nnc(C)n2c1cc1occc12 | 79% (inactive)
COC(=O)CSc1ccc2nnc(CCNS(=O)(=O)c3ccccc3)n2n1 | 118% (inactive)
CCN(CC)c1ccc(C(=O)N2CCC(c3c[nH]c4ccccc34)(c3c[nH]c4ccccc34)CC2)cc1 | 104% (inactive)
